Measured values published in PubChem BioAssay (EPA / NIEHS).
The source made the active and inactive calls. Rule for the calls: active = hit-call score of the fitted dose curve at least 0.9, where 1 is the maximum; inactive = score below 0.9.

Assay: ATG_TGFb_CIS: Attagene CIS-FACTORIAL HepG2 Assay for human Transforming Growth Factor (TGF) (AID 2282967)
Conditions: HepG2 Attagene CIS TGFb reporter, mRNA transcription; actives raise or lower the signal
Description: ATG_CIS is a cell-based, multiplexed-readout assay that uses HepG2, a human liver cell line, with measurements taken at 24 hours after chemical dosing in a 24-well plate.ATG_TGFb_CIS is one of 52 assay component(s) measured or calculated from the ATG_CIS assay. It is designed to make measurements of mRNA induction, a form of inducible reporter, as detected with fluorescence intensity signals by Reverse transcription polymerase chain reaction (RT-PCR) and Capillary electrophoresis technology.Data from the assay component ATG_TGFb_CIS was analyzed into 1 assay endpoint. This assay endpoint, ATG_TGFb_CIS, was analyzed with bidirectional fitting relative to DMSO as the negative control and baseline of activity. Using a type of inducible reporter, measures of mRNA for gain or loss-of-signal activity can be used to understand the reporter gene at the transcription factor-level as they relate to the gene TGFB1. Furthermore, this assay endpoint can be referred to as a primary readout, because this assay has produced multiple assay endpoints where this one serves a reporter gene function. To generalize the intended target to other relatable targets, this assay endpoint is annotated to the growth factor intended target family, where the subfamily is transforming growth factor beta.
Human liver HepG2 cells are transiently transfected with multiple reporter transcription units (MRTUs) in 6-well plates using FuGene 6 reagent (Roche; 3 ml FuGene/1 mg DNA). The MRTU constructs are regulated by a cis-regulating element (promoter). […] A major difference between the CIS and TRANS system is that in CIS activities of endogenous TFs are measured, whereas the TRANS assay evaluates changes in activities of exogenous, chimeric NR-Gal4 proteins. […] At the end of 24 hour incubation, total RNA was isolated using TriZol reagent (Invitrogen). The isolated RNA is then reverse-transcribed using oligo(dT) primer and Mo-MLV reverse transcriptase (Invitrogen) with DNAse I (Ambion) treatment for 30 min. The one-tenth of the produced cDNA was amplified by PCR using Taq DNA polymerase (Invitrogen) and two reporter sequence-specific primers. The PCR products were fluorescently labeled by primer extension with 6-arboxyfluorescein (6-FAM) 5'-labeled reporter sequence-specific primer (2 min at 95 C, 20 s at 68 C and 10 min at 72 C) and these products were digested with 5U of HpaI (New England Biolabs) for 2h at 37 C. The fragments were purified using Qiaquick PCR columns (Qiagen), analyzed on an ABI 3130xL genetic analyzer (Applied Biosystems) with peak positions identified by using a set of X-rhodamine (ROX)-labeled MapMarker1000 molecular weight standards (BioVentures). The raw capillary electrophoresis data was processed using Attagraph software (Attagene).

Compound	outcome	AC50
C=CCOc1nc(OCC=C)nc(OCC=C)n1	inactive	–
O=C(OCc1ccccc1)C(=O)OCc1ccccc1	inactive	–
CCCC[n+]1ccccc1	inactive	–
CCCCCCOC(=O)CC	inactive	–
CCCCCC(CO)CCC (stereo not given)	inactive	–
Clc1cccc(Cl)n1	inactive	–
CC1=CCC(O)(C(C)C)CC1 (stereo not given)	inactive	–
O=C(O)c1cn(C2CC2)c2cc(N3CCNCC3)c(F)cc2c1=O	inactive	–
O=C(Oc1ccccc1)c1ccc(O)cc1	inactive	–
Nc1cc(N)cc(C(=O)O)c1	inactive	–
[Ca+2]	inactive	–
CC(C)=CCCC(C)=CCCC(C)=CCO	inactive	–
C=CCOC(=O)CCC1CCCCC1	inactive	–
Nc1cc([N+](=O)[O-])ccc1O	inactive	–
Cc1cc(C2(c3cc(C)c(O)cc3C)OS(=O)(=O)c3ccccc32)c(C)cc1O	inactive	–
c1ccc2c(c1)c1cccc3ccc4cccc2c4c31	inactive	–
C=CC[N+](C)(C)CC=C	inactive	–
C=CC(C)(O)CCC=C(C)CCC=C(C)C (stereo not given)	–	187 µM (active)
O=C(O)CCCCCCCCCCC(=O)O	inactive	–
Cc1ncc([N+](=O)[O-])n1C	inactive	–

Compound	outcome	AC50
CSc1nc(NC2CC2)nc(NC(C)(C)C)n1	inactive	–
CC(C)(C)C(=O)c1ccccc1	inactive	–
CCOC(=O)c1ccccc1OC	inactive	–
CC(=O)OCC=Cc1ccccc1	inactive	–
CC(C=O)Cc1ccc(C(C)C)cc1 (stereo not given)	inactive	–
O=C1CCCCCCCCCCCCCCO1	–	158 µM (active)
C=C(C)[C@@H]1CC[C@@H](C)C[C@@H]1O	inactive	–
CC1(C)CCC(C)(C)c2cc(C(=O)Nc3ccc(C(=O)O)cc3)ccc21	inactive	–
NC(=O)NC1NC(=O)NC1=O (stereo not given)	inactive	–
NC(=O)Nc1ccc(Cl)cc1	inactive	–
O=[N+]([O-])c1ccc(Nc2ccc(Nc3ccccc3)c(S(=O)(=O)O)c2)c([N+](=O)[O-])c1	–	148 µM (active)
Cc1cccc(C)c1[N+](=O)[O-]	inactive	–
CC(=O)C=CC1=C(C)CCCC1(C)C	inactive	–
O=C1O[C@@H]2[C@@H](O)[C@H](O)O[C@@H]2[C@H]1O	inactive	–
CCN(CC)CCOC(=O)c1ccc(N)cc1	inactive	–
O=C(COc1ccc(Cl)cc1)N1CCN(Cc2ccc3c(c2)OCO3)CC1	inactive	–
C=C(C)C(=O)OCCOC(=O)CC(C)=O	inactive	–
CC(C)(C)c1cc(CCC(=O)NN)cc(C(C)(C)C)c1O	inactive	–
Cc1cccc(Nc2ccccc2C(=O)O)c1C	inactive	–
CC1CCC(C(C)CS)CC1S (stereo not given)	inactive	–
